According to PubChem BioAssay (EPA / NIEHS):
Values joined by “and” are separate entries in the source; they are usually repeats but may differ in a detail not shown here. Identical values can stand only once. Inconclusive results are not listed. Active and inactive are the calls of the source. How the source made its calls, unless noted: active means hit-call score of the fitted dose curve at least 0.9, where 1 is the maximum; inactive means score below 0.9.

Key:
[1] = CCTE_Deisenroth_5AR_NBTE_donor: CCTE's 5alpha-reductase NanoBRET Target Engagement Assay […], Deisenroth Lab (AID 2284319); settings: actives raise or lower the signal
Summary of the method: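 HEK293T cells transiently expressing SRD5A2-NanoLuc, exposed 5 h to chemicals (8 points, 10 nM - 29.9 uM), with testosterone tracer for the final 2 h. Donor luminescence at 460 nm read after Nano-Glo substrate plus extracellular NanoLuc inhibitor; bidirectional fit versus DMSO.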

[2] = CCTE_Deisenroth_5AR_NBTE_acceptor: CCTE's 5alpha-reductase NanoBRET Target Engagement Assay - Autofluorescence Screen, Deisenroth Lab (AID 2284321); settings: actives raise or lower the signal;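 further: compound fluorescence in the acceptor channel under 460 nm excitation flags autofluorescence artifacts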
Summary of the method: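 HEK293T cell-based NanoBRET assay read 5 h after dosing; this acceptor channel serves as an autofluorescence artifact screen. Chemicals at nominal 100 uM were scanned in three independent runs (n=3), excitation 460 nm. Fitting was bidirectional versus DMSO baseline.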

SRD5A2 (gene 6716) = assay: CCTE_Deisenroth_5AR_NBTE_ratio: CCTE's 5alpha-reductase NanoBRET Target Engagement Assay - Ratio, Deisenroth Lab (AID 2284322); settings: actives raise or lower the signal
Summary of the method: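 HEK293T transiently expressing SRD5A2-NanoLuc; cells exposed to chemical (8-point, 10 nM - 29.9 uM) for 5 h total, testosterone tracer added for final 2 h. NanoBRET acceptor/donor ratio (650/460 nm), bidirectional fit vs DMSO.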

[3] = TAMU_PeakParms_SingleDonor1434_Asystole: Texas A&M University (TAMU) 1.5-hr Human Induced Pluripotent Stem Cell (iPSC)-derived Cardiomyocytes Calcium (Ca+2) Flux Assay for Cardiotoxicity: Asystole (quiescence of beating) (AID 2284328; active means hit-call score of the fitted dose curve at least 0.9, where 1 is the maximum)
Summary of the method: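 Average Ca2+-flux peak frequency (beats/s) was recorded in single-donor iPSC-derived cardiomyocytes after 90 min exposure (0.2–100 uM final, 0.5% DMSO). Asystole POD set as EC95 against DMSO, no preprocessing.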

[4] = IUF_NPC2-5_cytotoxicity_72hr: Cytotoxicity Assessment at 72 hours in the Leibniz Research Institute for Environmental Medicine (IUF) Neural Progenitor Cell Migration and Differentiation Assay for Cytotoxicity (NPC2-5) (AID 2284306; active means hit-call score of the fitted dose curve at least 0.9, where 1 is the maximum;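 further: LDH release into supernatant measured by resorufin fluorescence marking membrane damage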)
Summary of the method: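 Membrane integrity loss was scored from fluorescence (RFU) of resorufin generated by LDH in culture supernatant, 72 h after dosing. Differentiating human progenitor spheres received seven serial compound concentrations alongside a solvent control.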

[5] = IUF_NPC2-5_cytotoxicity_120hr: Cytotoxicity Assessment at 120 hours in the Leibniz Research Institute for Environmental Medicine (IUF) Neural Progenitor Cell Migration and Differentiation Assay (NPC2-5) (AID 2284307; active means hit-call score of the fitted dose curve at least 0.9, where 1 is the maximum)
Summary of the method: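 Human fetal neural progenitor spheres (0.3 mm, GW 16-19 cortex) were plated on poly-D-lysine/laminin in N2 differentiation medium and exposed for 120 h, with half-medium refresh at day 3. LDH release into supernatant was read by resorufin fluorescence.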

[6] = IUF_NPC2-5_cell_number_120hr: Cell Number Assessment at 120 hours in the Leibniz Research Institute for Environmental Medicine (IUF) Neural Progenitor Cell Migration and Differentiation Assay (NPC2-5) (AID 2284308);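 further: count of Hoechst-stained nuclei in migration zone around plated human neural progenitor spheres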
Summary of the method: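 Primary human fetal neural progenitor spheres (GW 16-19, 0.3 mm) plated on poly-D-lysine/laminin in N2 differentiation medium, exposed from day 0 for 120 h with half-medium refresh at day 3; Hoechst-positive nuclei counted in migration area versus DMSO control.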

[7] = IUF_NPC2-5_viability_120hr: Viability Assessment at 120 hours in the Leibniz Research Institute for Environmental Medicine (IUF) Neural Progenitor Cell Migration and Differentiation Assay (NPC2-5) (AID 2284312)
Summary of the method: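 Alamar blue resorufin fluorescence read after 5 days of differentiation, with compound present from day 0 and replenished at day 3. Primary hNPC spheres on laminin-coated plates, 37C; seven concentrations plus solvent control, fitted against DMSO.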

[8] = CCTE_Mundy_HCI_iCellGluta_NOG_NeuriteLength: CCTE's Neurite Outgrowth Assay in iCellGluta cells for Neurite Length, Mundy Lab (AID 2284318; active means hit-call score of the fitted dose curve at least 0.9, where 1 is the maximum)
Summary of the method: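 Automated high-content imaging of betaIII-tubulin (Alexa Fluor-488) and Hoechst-stained cells gave neurite length, normalized to the DMSO baseline.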

[9] = IUF_NPC1_cytotoxicity_72hr: Cytotoxicity Assessment at 72 hours in the Leibniz Research Institute for Environmental Medicine (IUF) Neural Progenitor Cell Proliferation Assay (NPC1) (AID 2284332; active means hit-call score of the fitted dose curve at least 0.9, where 1 is the maximum;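 further: rising LDH signal means more cytotoxicity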)
Summary of the method: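 Human fetal neural progenitor spheres (0.3 mm) in EGF/FGF proliferation medium, 37C, exposed 72 h without renewal. LDH release in supernatant read by resorufin fluorescence; gain of signal scored relative to dynamic range.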

[10] = CCTE_Mundy_HCI_iCellGluta_NOG_NeuronCount: CCTE's Neurite Outgrowth Assay in iCellGluta cells for Neuron Count, Mundy Lab (AID 2284340; active means hit-call score of the fitted dose curve at least 0.9, where 1 is the maximum;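 further: cells fixed about 48 h after compound addition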)
Summary of the method: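 Neuron count read by automated high-content imaging of Hoechst 33342 and betaIII-tubulin/Alexa Fluor-488 labelling in human iPSC glutamatergic neurons. Activity fitted relative to DMSO.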

IYD (gene 389434) = assay: CCTE_GLTED_hIYD: CCTE's human Iodotyrosine Deiodinase (xIYD) Inhibition Assay, Great Lakes Toxicology and Ecology Division (GLTED) Lab (AID 2284317; active means hit-call score of the fitted dose curve at least 0.9, where 1 is the maximum;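 further: cell-free human IYD enzyme made in baculovirus insect cells; iodide freed from monoiodotyrosine measured by cerium arsenite color change at 420 nm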)
Summary of the method: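 hIYD: baculovirus-expressed human IYD deiodinated monoiodotyrosine for 3 h with test chemical; free iodide was measured by Sandell-Kolthoff absorbance at 420 nm and normalized to MNT and DMSO/NaOH controls.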

TTR (gene 7276) = assay: CCTE_GLTED_hTTR_0.5uM: CCTE's human Transthyretin (hTTR) Inhibition Assay, with 0.5uM TTR, Great Lakes Toxicology and Ecology Division (GLTED) Lab (AID 2284320)
Summary of the method: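 Cell-free displacement assay in which human TTR at 0.5 uM was incubated with test chemical for 2 h. Displacement of the ANSA probe was read by fluorescence at 380 nm excitation/475 nm emission. Loss of signal was fitted in the positive direction versus DMSO.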

In the case of `Cc1cc(-c2ccc(N)c(C)c2)ccc1N`, the outcome [1] is reported as “inactive”, the outcome [2] is reported as “inactive” and the AC50 (SRD5A2 (gene 6716)) is reported as 50 µM (active).
With `c1cc2ccc3cccc4ccc(c1)c2c34` the outcome [3] was “inactive”.
In the case of `CO/C=C(/C(=O)OC)c1ccccc1COc1cccc(C(F)(F)F)n1`, the outcome [4] is reported as “inactive”, the outcome [5] is reported as “inactive” and the AC50 [6] is reported as 9.92 µM (active). The AC50 [7] was 6.8 µM (active), the AC50 [8] was 5.9 µM (active) and the outcome [9] was “inactive”. For the same compound, the AC50 [10] was 35.8 µM (active).
With `NS(=O)(=O)C(F)(F)C(F)(F)C(F)(F)C(F)(F)C(F)(F)C(F)(F)C(F)(F)C(F)(F)F` the AC50 (IYD (gene 389434)) was 46.1 µM (active), the outcome [8] was “inactive” and the AC50 (TTR (gene 7276)) was 807 nM (active). The outcome [10] was “inactive”.
With `O=S(=O)(O)C(F)(F)C(F)(F)C(F)(F)C(F)(F)C(F)(F)C(F)(F)F` the outcome [4] was “inactive”, the outcome [5] was “inactive” and the outcome [6] was “inactive”. The outcome [7] was “inactive”, the outcome [8] was “inactive” and the AC50 (TTR (gene 7276)) was 455 nM (active) and 190 nM (active). For the same compound, the outcome [9] was “inactive” and the outcome [10] was “inactive”.
In the case of `O=C(O)C(F)(F)C(F)(F)C(F)(F)C(F)(F)C(F)(F)F`, the AC50 (TTR (gene 7276)) is reported as 1460 nM (active).
For `Clc1ccc(C(c2ccccc2Cl)C(Cl)(Cl)Cl)cc1` (stereo not drawn), the outcome [1] was “inactive”, the outcome [2] was “inactive” and the AC50 (SRD5A2 (gene 6716)) was 50 µM (active).
With `CC(C)(c1ccccc1)c1ccc(O)cc1` the outcome [1] was “inactive”, the outcome [2] was “inactive” and the outcome (SRD5A2 (gene 6716)) was “inactive”.
For `O=C(O)C(F)(F)C(F)(F)C(F)(F)C(F)(F)C(F)(F)C(F)(F)C(F)(F)C(F)(F)C(F)(F)F`, the AC50 (IYD (gene 389434)) was 95.5 µM (active) and 50.9 µM (active), the AC50 (TTR (gene 7276)) was 721 nM (active) and the outcome [10] was “inactive”.
With `COc1ccc(O)c(C(C)(C)C)c1` the outcome [8] was “inactive” and the outcome [10] was “inactive”.
For `CCC(C)c1cc([N+](=O)[O-])cc([N+](=O)[O-])c1O` (stereo not drawn), the AC50 [1] was 29.4 µM (active), the AC50 [2] was 9.91 µM (active) and the AC50 (SRD5A2 (gene 6716)) was 53.3 µM (active).
